High-throughput results deposited in PubChem BioAssay by National Center for Advancing Translational Sciences (NCATS).
The list is not random: actives were taken first. Their share in the collection is about 19%.
IL-1B inflam inh – blocks inflammasome-driven IL-1 beta release. THP-1 LPS/ATP IL-1B secretion, AlphaLISA, 16 h; hits give low values. activity change, % at 57.5 µM. hit rate 4.7% among 360,000. AID 743279; in the data active = activity change below about -50%; inconclusive = mostly about -30% to -49%
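THP-1 cells pretreated 1 hr with compounds (up to 57.5 uM final), then stimulated with LPS (250 ng/mL final) plus ATP (1.25 mM final); secreted IL-1B measured by AlphaLISA after 16 hr, decreased signal indicating inhibition.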
DT40 TDP1 no CPT – qHTS for Inhibitors of human tyrosyl-DNA phosphodiesterase 1 (TDP1): qHTS in cells in absence of CPT; DT40 Tdp1-/- hTDP1 cells, no CPT, ATP luminescence, 48 h; Potency, µM (top dose mostly 46.2 µM), for inactives: at the highest dose activity change, negative = growth inhibition, most hits filed as inhibitors; hit rate 15% among 420,000; also: potency is read from the fitted curve at half-maximal effect; nearly all actives have a fitted effect of over 55% in size
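Seeded 400 DT40-hTDP1 cells/well (vehicle DMSO, no 20 nM CPT); pinned compounds; ≥48 hr at 37 °C; CellTiter-Glo luminescence as viability measure.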
uPA surface inh – cell surface uPA generation inhibition | Potency, µM (titrated, usually from 38.3 µM), inactives show top-dose activity change, negative = inhibition, most hits filed as inhibitors | cell surface uPA generation assay, qHTS | hit rate 0.31% among 330,000; active = well fitted inhibition curve with a large enough effect; inconclusive = small, poorly fitted or top-dose-only effect; inactive = no such curve, though single readings can be large or run the other way; tested in mouse RAW 264.7 cells; also: potency is read from the fitted curve at half-maximal effect; nearly all actives have a fitted effect of over 55% in size
HT1080 IDH1KD tx – kills HT-1080 cells with IDH1 knockdown; hit rate 2% among 360,000; AID 686971; HT-1080 IDH1 knockdown viability, ATP luminescence, 48 h; Potency, µM (titrated, usually from 46.1 µM), without a hit: at the top dose activity, negative = toxicity, hits mostly cytotoxic;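 also: potency is read from the fitted curve at half-maximal effect; 0% = DMSO wells and -100% = cell-free medium wells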
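Cytotoxicity counter-line: IDH1KD HT-1080, 48 h, CellTiter-Glo. Curves classed by r2, magnitude and activity.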
DT40 TDP1 CPT – growth inhibition of DT40 Tdp1-/-;hTDP1 cells with camptothecin (screen for TDP1 inhibitors); Potency, µM (titrated, usually from 46.2 µM), for the others: at the highest dose activity change, negative = growth inhibition, usual class: inhibitors; hit rate 12% among 420,000; chicken DT40 Tdp1-/-;hTDP1 cells + 20 nM CPT, ATP luminescence, 48 h; also: potency is read from the fitted curve at half-maximal effect; nearly all actives have a fitted effect of over 55% in size
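Cell growth measured by CellTiter-Glo luminescence after a minimum 48 h, 37 C compound exposure with 20 nM CPT in Tdp1-knockout DT40 cells stably expressing hTDP1, seeded 400/well; qHTS titration format.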
HT1080NT lethal – kills 2HG-producing HT-1080-NT fibrosarcoma cells; Potency, µM (top dose mostly 46.1 µM), for inactives: at the top dose activity, negative = less viability, usual class: cytotoxic; hit rate 1.6% among 360,000; HT-1080-NT fibrosarcoma viability, CellTiter-Glo ATP luminescence, 48 h;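 also: NT is the 2HG producing partner of a matched IDH1 knockdown line; potency is read from the fitted curve at half-maximal effect; 0% = DMSO-treated cells and -100% = media-only wells without cells; nearly all actives have a fitted effect of over 55% in size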
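Viability by CellTiter-Glo luminescence after 48 h compound exposure at 37C of HT-1080-NT cells (750/well, RPMI, 5% FBS). % activity scaled between DMSO wells and medium-only wells, then curve-fitted and categorized by curve class.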
Numbers without * were called inactive; ? = inconclusive; . = no result shown. Unless noted, calls follow the shape of the dose curve; as a rule, active = well fitted curve in the direction sought with a large enough effect; inconclusive = small, poorly fitted or top-dose-only effect, or another doubt; inactive = no such curve, though single readings can be large; an effect the other way counts as inactive or inconclusive. Unless noted, % is scaled to controls: 0 for no effect and ±100 for the full control effect.

SMILES	IL-1B inflam inh	DT40 TDP1 no CPT	uPA surface inh	HT1080 IDH1KD tx	DT40 TDP1 CPT	HT1080NT lethal
N#C/C(=C\c1cc(Br)ccc1F)C(=O)NC1CC1	-2.1	?	-4.1%	8.8%	13µM*	7.4%
Cc1cc(=O)n2ccsc2n1	12.4	-8.2%	3.8%	2.1%	-12.2%	-6.0%
CCC(C)Sc1nc2c(c(=O)[nH]c(=O)n2C)n1Cc1ccc(Cl)cc1 (configuration not stated)	?	?	-9.9%	-26.3%	?	-26.4%
CC(C)c1ccc2oc(-c3cc(NC(=O)c4cccnc4)ccc3Cl)nc2c1	.	16.4µM*	.	.	?	.
CC1Sc2ccc(S(=O)(=O)N3CCN(c4cccc(Cl)c4)CC3)cc2NC1=O (configuration not stated)	1.3	?	-3.7%	?	-21.5%	?
CCOC(=O)c1cnc(-n2nc(C)cc2C)nc1NCc1ccc2c(c1)OCO2	-10.7	?	-1.4%	?	?	-25.1%
COc1ccc(CN2C(=O)C(NC(=O)c3ccccc3OC)(C(F)(F)F)N=C2c2ccccc2)cc1 (configuration not stated)	.	14.6µM*	.	.	18.4µM*	.
Cc1cc(C)cc(N(C(=O)c2snc(C(N)=O)c2N)C(C(=O)NCC2CCCO2)c2ccc(C)o2)c1 (configuration not stated)	-51.0*	20.6µM*	7.4%	-7.0%	?	-7.8%
Cc1ccc(C(=O)NC(=C(Cl)Cl)S(=O)(=O)c2ccc(Cl)cc2)cc1	-64.0*	18.4µM*	-8.3%	?	?	?
Cc1ccc(-n2c(=O)c3cccnc3n2CC(=O)Nc2cc(C)cc(C)c2)cc1	.	-100.0%	.	.	?	.
CCOc1ccccc1NC(=O)c1nnn(-c2ccc3c(c2)OCCO3)c1N	?	?	10.4%	-13.1%	?	-13.6%
O=C1/C(=C/c2ccccc2)CCc2ccc(Cl)nc21	-105.3*	4.61µM*	-9.3%	18.4µM*	2.59µM*	?
CCCCC(CC)Cn1c(O)c(/C=C2\C=NN=C2c2ccccc2)sc1=S (configuration not stated)	-104.2*	?	21.4%	3.9%	?	-6.1%
Cn1c2ccccc2c2c(C(=O)N3CCN(c4cccc(C(F)(F)F)c4)CC3)cn(C3CCCCC3)c(=O)c21	.	16.4µM*	.	.	?	.
COc1ccc(C=O)cc1COc1ccccc1F	55.7	?	-0.4%	?	?	-17.8%
Cc1[nH]c2ccc(C(=O)OCC(=O)NC3(C#N)CCCCC3)cc2c1C	?	-19.9%	13.3%	-13.3%	-25.0%	-1.3%
CC(=O)c1cc(F)c(N2CCOCC2)cc1C	-1.6	1.2%	7.2%	13.5%	-14.2%	0.7%
Cc1oc2ccc(O)c(CN(C)Cc3ccccc3)c2c1C(=O)Nc1cccc(Cl)c1C	.	6.51µM*	.	.	6.51µM*	.
CCOC1=C2CN(S(=O)(=O)c3ccc(C)cc3)C(c3ccc(CC)cc3)CC2N(S(=O)(=O)c2ccc(C)cc2)C(c2ccc(CC)cc2)C1 (configuration not stated)	9.2	2.06µM*	.	9.4%	3.66µM*	16.9%
